{"source": "PubChem BioAssay", "key": {"[1]": {"assay": "viability loss with induced miR-34 in A549 – imaging, A549 dox-inducible miR-34, nuclei and caspase counts, primary screen (AID 1347080); note: test concentration not given here", "conditions": "A549 miR-34 inducible, Hoechst nuclei count, 48 h"}, "[2]": {"assay": "MELAS cybrid and Rieske KO viability enhancers – cell-based, MELAS cybrids, Rieske KO mouse fibroblasts, CellTiter-Glo, primary screen (AID 1508586;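 active = mean z-score across replicates of 1.96 or higher in either the MELAS or the Rieske mutant cell line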;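 note: test concentration not given here; z relative to plate mean and SD of compound and empty wells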)", "conditions": "low glucose"}, "[3]": {"assay": "galactose survival enhancers in mitochondrial complex I cybrids – cell-based, galactose medium, ATP luminescence, primary screen (AID 1645843;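 active = z-score of at least 1.8 in each of two replicates, scored against plate mean and spread of sample wells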;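 note: positive z means more ATP and so rescue of galactose-driven cybrid death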)", "conditions": "complex I mutant cybrid cells, 72 h, stronger effect = higher value"}, "[4]": {"conditions": "stronger effect = lower value, cell number ratio, induced over uninduced"}, "[5]": {"conditions": "measured here: relative caspase fold change +Dox/-Dox"}, "[6]": {"conditions": "measured here: total cells with miR-34 induction, stronger effect = lower value"}, "[7]": {"conditions": "measured here: total cells without miR-34 induction"}, "[8]": {"conditions": "MELAS cybrid survival, CellTiter-Glo 48 h, stronger effect = higher value"}, "[9]": {"conditions": "Rieske KO mouse fibroblast survival, CellTiter-Glo 72 h"}}, "note": "Active and inactive are the calls of the source.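 Rule for the calls, unless noted: active = compounds whose cell count with miR-34 switched on is under 0.7 times the count with it off; inactive = the rest.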", "data": [{"smiles": "CS(=O)(=O)c1ccc(C(=N)N)cc1", "values": [{"measurement": "fold change", "setting": "[1]; [4]", "value": "0.887 (inactive)"}, {"measurement": "fold change", "setting": "[1]; [5]", "value": 0.391}, {"measurement": "cell count", "setting": "[1]; [6]", "value": 8670}, {"measurement": "cell count", "setting": "[1]; [7]", "value": 9770}, {"measurement": "z-score", "setting": "[2]; [8]", "value": "0.807 (inactive)"}, {"measurement": "z-score", "setting": "[2]; [9]", "value": -0.298}, {"measurement": "z-score", "setting": "[3]", "value": "0.2 (inactive)"}]}, {"smiles": "NS(=O)(=O)c1ccc(CCC(=O)O)cc1", "values": [{"measurement": "fold change", "setting": "[1]; [4]", "value": "0.881 (inactive)"}, {"measurement": "fold change", "setting": "[1]; [5]", "value": 0.214}, {"measurement": "cell count", "setting": "[1]; [6]", "value": 8780}, {"measurement": "cell count", "setting": "[1]; [7]", "value": 9960}, {"measurement": "z-score", "setting": "[2]; [8]", "value": "0.234 (inactive)"}, {"measurement": "z-score", "setting": "[2]; [9]", "value": -0.0972}, {"measurement": "z-score", "setting": "[3]", "value": "0.14 (inactive)"}]}, {"smiles": "COc1ncccc1-c1cnn(CC(=O)Nc2cc(-c3ccccn3)nn2C)c1", "values": [{"measurement": "fold change", "setting": "[1]; [4]", "value": "0.961 (inactive)"}, {"measurement": "fold change", "setting": "[1]; [5]", "value": 0.557}, {"measurement": "cell count", "setting": "[1]; [6]", "value": 9520}, {"measurement": "cell count", "setting": "[1]; [7]", "value": 9900}, {"measurement": "z-score", "setting": "[2]; [8]", "value": "-0.417 (inactive)"}, {"measurement": "z-score", "setting": "[2]; [9]", "value": 0.201}, {"measurement": "z-score", "setting": "[3]", "value": "-0.56 (inactive)"}]}, {"smiles": "Cc1sc2ncnc(-c3cccc4cccnc34)c2c1C", "values": [{"measurement": "fold change", "setting": "[1]; [4]", "value": "0.871 (inactive)"}, {"measurement": "fold change", "setting": "[1]; [5]", "value": 1.66}, {"measurement": "cell count", "setting": "[1]; [6]", "value": 8110}, {"measurement": "cell count", "setting": "[1]; [7]", "value": 9310}, {"measurement": "z-score", "setting": "[2]; [8]", "value": "-0.544 (inactive)"}, {"measurement": "z-score", "setting": "[2]; [9]", "value": -0.845}, {"measurement": "z-score", "setting": "[3]", "value": "0.64 (inactive)"}]}, {"smiles": "c1cc(CN2CCN3CCCC3C2)n(-c2nccs2)c1", "note": "(centres undefined)", "values": [{"measurement": "fold change", "setting": "[1]; [4]", "value": "0.908 (inactive)"}, {"measurement": "fold change", "setting": "[1]; [5]", "value": 1.4}, {"measurement": "cell count", "setting": "[1]; [6]", "value": 8290}, {"measurement": "cell count", "setting": "[1]; [7]", "value": 9130}, {"measurement": "z-score", "setting": "[2]; [8]", "value": "0.256 (inactive)"}, {"measurement": "z-score", "setting": "[2]; [9]", "value": -0.144}, {"measurement": "z-score", "setting": "[3]", "value": "-0.595 (inactive)"}]}, {"smiles": "Cn1c(=O)c(O)c(O)c2ccccc21", "values": [{"measurement": "fold change", "setting": "[1]; [4]", "value": "0.815 (inactive)"}, {"measurement": "fold change", "setting": "[1]; [5]", "value": 0.99}, {"measurement": "cell count", "setting": "[1]; [6]", "value": 4980}, {"measurement": "cell count", "setting": "[1]; [7]", "value": 6110}, {"measurement": "z-score", "setting": "[2]; [8]", "value": "-0.227 (inactive)"}, {"measurement": "z-score", "setting": "[2]; [9]", "value": -0.541}, {"measurement": "z-score", "setting": "[3]", "value": "-2.27 (inactive)"}]}, {"smiles": "O=C(O)c1ccc2ccccc2n1", "values": [{"measurement": "fold change", "setting": "[1]; [4]", "value": "0.876 (inactive)"}, {"measurement": "fold change", "setting": "[1]; [5]", "value": 0.492}, {"measurement": "cell count", "setting": "[1]; [6]", "value": 7890}, {"measurement": "cell count", "setting": "[1]; [7]", "value": 9000}, {"measurement": "z-score", "setting": "[2]; [8]", "value": "-1.05 (inactive)"}, {"measurement": "z-score", "setting": "[2]; [9]", "value": -0.692}, {"measurement": "z-score", "setting": "[3]", "value": "0.485 (inactive)"}]}, {"smiles": "Cc1nn(C)c(C)c1-c1ccnc(N2CCCC2c2nc(-c3cccnc3)no2)n1", "note": "(centres undefined)", "values": [{"measurement": "fold change", "setting": "[1]; [4]", "value": "0.869 (inactive)"}, {"measurement": "fold change", "setting": "[1]; [5]", "value": 1.21}, {"measurement": "cell count", "setting": "[1]; [6]", "value": 6880}, {"measurement": "cell count", "setting": "[1]; [7]", "value": 7910}, {"measurement": "z-score", "setting": "[2]; [8]", "value": "-0.00142 (inactive)"}, {"measurement": "z-score", "setting": "[2]; [9]", "value": 0.462}, {"measurement": "z-score", "setting": "[3]", "value": "-0.385 (inactive)"}]}, {"smiles": "COc1ccc(N2CCN(c3ncnc4sccc34)C(C)C2=O)cc1", "note": "(centres undefined)", "values": [{"measurement": "fold change", "setting": "[1]; [4]", "value": "0.791 (inactive)"}, {"measurement": "fold change", "setting": "[1]; [5]", "value": 1.18}, {"measurement": "cell count", "setting": "[1]; [6]", "value": 6180}, {"measurement": "cell count", "setting": "[1]; [7]", "value": 7810}, {"measurement": "z-score", "setting": "[2]; [8]", "value": "-0.528 (inactive)"}, {"measurement": "z-score", "setting": "[2]; [9]", "value": -0.443}, {"measurement": "z-score", "setting": "[3]", "value": "-0.505 (inactive)"}]}, {"smiles": "Cc1csc(CNc2nccc(-c3cnn(-c4ccccc4)c3)n2)n1", "values": [{"measurement": "fold change", "setting": "[1]; [4]", "value": "0.775 (inactive)"}, {"measurement": "fold change", "setting": "[1]; [5]", "value": 1.81}, {"measurement": "cell count", "setting": "[1]; [6]", "value": 4550}, {"measurement": "cell count", "setting": "[1]; [7]", "value": 5870}, {"measurement": "z-score", "setting": "[2]; [8]", "value": "-0.292 (inactive)"}, {"measurement": "z-score", "setting": "[2]; [9]", "value": 0.283}, {"measurement": "z-score", "setting": "[3]", "value": "-0.175 (inactive)"}]}, {"smiles": "O=C(Nc1n[nH]c(-c2ccccc2)n1)N1CCN(c2ccc(F)cc2)CC1", "values": [{"measurement": "fold change", "setting": "[1]; [4]", "value": "0.826 (inactive)"}, {"measurement": "fold change", "setting": "[1]; [5]", "value": 1.21}, {"measurement": "cell count", "setting": "[1]; [6]", "value": 6770}, {"measurement": "cell count", "setting": "[1]; [7]", "value": 8190}, {"measurement": "z-score", "setting": "[2]; [8]", "value": -0.373}, {"measurement": "z-score", "setting": "[2]; [9]", "value": 4.03}, {"measurement": "z-score", "setting": "[3]", "value": "0.11 (inactive)"}]}, {"smiles": "O=C(O)c1cnn(-c2ccccc2)c1", "values": [{"measurement": "fold change", "setting": "[1]; [4]", "value": "0.883 (inactive)"}, {"measurement": "fold change", "setting": "[1]; [5]", "value": 0.82}, {"measurement": "cell count", "setting": "[1]; [6]", "value": 8690}, {"measurement": "cell count", "setting": "[1]; [7]", "value": 9840}, {"measurement": "z-score", "setting": "[2]; [8]", "value": "-0.738 (inactive)"}, {"measurement": "z-score", "setting": "[2]; [9]", "value": 0.631}, {"measurement": "z-score", "setting": "[3]", "value": "1.16 (inactive)"}]}, {"smiles": "CCN(Cc1nccn1C)C(=O)c1cc(-c2cnc(C)nc2)nc2cc(F)ccc12", "values": [{"measurement": "fold change", "setting": "[1]; [4]", "value": "0.881 (inactive)"}, {"measurement": "fold change", "setting": "[1]; [5]", "value": 1.32}, {"measurement": "cell count", "setting": "[1]; [6]", "value": 8950}, {"measurement": "cell count", "setting": "[1]; [7]", "value": 10200}, {"measurement": "z-score", "setting": "[2]; [8]", "value": "-0.0942 (inactive)"}, {"measurement": "z-score", "setting": "[2]; [9]", "value": -0.488}, {"measurement": "z-score", "setting": "[3]", "value": "-0.2 (inactive)"}]}, {"smiles": "CCn1c2ccccc2c2cc(CNC)ccc21", "values": [{"measurement": "fold change", "setting": "[1]; [4]", "value": "0.848 (inactive)"}, {"measurement": "fold change", "setting": "[1]; [5]", "value": 0.773}, {"measurement": "cell count", "setting": "[1]; [6]", "value": 7330}, {"measurement": "cell count", "setting": "[1]; [7]", "value": 8640}, {"measurement": "z-score", "setting": "[2]; [8]", "value": "0.644 (inactive)"}, {"measurement": "z-score", "setting": "[2]; [9]", "value": -0.0619}, {"measurement": "z-score", "setting": "[3]", "value": "-0.915 (inactive)"}]}, {"smiles": "NC(N)=NCC(=O)O", "values": [{"measurement": "fold change", "setting": "[1]; [4]", "value": "0.926 (inactive)"}, {"measurement": "fold change", "setting": "[1]; [5]", "value": 0.467}, {"measurement": "cell count", "setting": "[1]; [6]", "value": 8690}, {"measurement": "cell count", "setting": "[1]; [7]", "value": 9380}, {"measurement": "z-score", "setting": "[2]; [8]", "value": "0.863 (inactive)"}, {"measurement": "z-score", "setting": "[2]; [9]", "value": 0.0822}, {"measurement": "z-score", "setting": "[3]", "value": "0.15 (inactive)"}]}, {"smiles": "Cc1ccc2c(-c3ncnc4scc(C)c34)cccc2n1", "values": [{"measurement": "fold change", "setting": "[1]; [4]", "value": "0.882 (inactive)"}, {"measurement": "fold change", "setting": "[1]; [5]", "value": 1.37}, {"measurement": "cell count", "setting": "[1]; [6]", "value": 6650}, {"measurement": "cell count", "setting": "[1]; [7]", "value": 7540}, {"measurement": "z-score", "setting": "[2]; [8]", "value": "-0.275 (inactive)"}, {"measurement": "z-score", "setting": "[2]; [9]", "value": -0.173}, {"measurement": "z-score", "setting": "[3]", "value": "2.45 (inactive)"}]}, {"smiles": "O=C(O)CNC(=O)Cc1c[nH]c2ccccc12", "values": [{"measurement": "fold change", "setting": "[1]; [4]", "value": "0.855 (inactive)"}, {"measurement": "fold change", "setting": "[1]; [5]", "value": 0.234}, {"measurement": "cell count", "setting": "[1]; [6]", "value": 8420}, {"measurement": "cell count", "setting": "[1]; [7]", "value": 9850}, {"measurement": "z-score", "setting": "[2]; [8]", "value": "-0.685 (inactive)"}, {"measurement": "z-score", "setting": "[2]; [9]", "value": -0.0302}, {"measurement": "z-score", "setting": "[3]", "value": "-0.545 (inactive)"}]}]}
